# Screens as filed in PubChem BioAssay.
# Pol iota inh = DNA polymerase iota (human) inhibition; Pol iota fluorescent replication assay, 10 min; AID 588590; 390,000 tested, 1% active; Q9UNA4; Potency, µM (top dose mostly 115 µM), for inactives: at the top dose activity, negative = inhibition, hits mostly inhibitors; note: potency is the fitted concentration of half-maximal effect
#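 Fluorescent replication assay read twice, at 0 min and 10 min after adding 50 nM (final) substrate. Enzyme (10 nM) and compounds were first incubated 15 min at room temperature; enzyme-free buffer wells were negative controls.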
# FEN1 inh-1 = human FEN1 inhibition; P39748; Recombinant FEN1 flap cleavage, fluorescence, 15 min; Potency, µM (top dose mostly 114 µM), without a hit: at the top dose activity change, negative = inhibition, usual class: inhibitors; 390,000 tested, 0.35% active; note: potency is the fitted concentration of half-maximal effect; % is set by controls: 0 for no effect and ±100 for the full control effect; nearly all actives have a fitted effect of over 65% in size
#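 In this screen, 50 nM flap DNA substrate was added to 10 nM FEN1 pretreated with compound for 15 min at room temperature; cleavage was followed with reads at 0 and 15 min, and Hill fitting gave concentration–response parameters.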
# Pol kappa inh-1 = blocks human DNA polymerase kappa activity; Q9UBT6; purified Pol kappa, fluorescent DNA synthesis assay, 10 min; Potency, µM (series often up to 107 µM), for inactives: top-dose activity, negative = inhibition, most hits filed as inhibitors; 400,000 tested, 0.53% active; note: potency is the fitted concentration of half-maximal effect; % is set by controls: 0 for no effect and ±100 for the full control effect
#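 Pol kappa 10 nM + cpd, 15 min RT; start w/ substrate 50 nM final; fluorescence kinetic read, 0 and 10 min. Neg ctrl: buffer, no enzyme.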
# Pol eta inh-1 = blocks human DNA polymerase eta activity; Q9Y253; AID 588591; 390,000 tested, 1.2% active; Potency, µM (highest dose often 114 µM), inactives show top-dose activity change, negative = inhibition, usual class: inhibitors; recombinant Pol eta, fluorescent DNA replication assay; note: potency is the fitted concentration of half-maximal effect; % is set by controls: 0 for no effect and ±100 for the full control effect
#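 Pol eta at 10 nM preincubated with compounds 15 min at room temperature; reaction started with fluorescent substrate (50 nM final) and read kinetically at 0 and 10 min.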
# WRN helicase inh-1 = WRN helicase (human) inhibition. WRN helicase unwinding, fluorescent forked duplex, kinetic. Q14191. 360,000 tested, 0.46% active. AID 651768. Potency, µM (titrated, usually from 114 µM), inactives show top-dose activity change, negative = inhibition, actives largely listed as inhibitors; note: potency is the fitted concentration of half-maximal effect; % is set by controls: 0 for no effect and ±100 for the full control effect; nearly all actives have a fitted effect of over 55% in size
#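 Kinetic fluorescence helicase assay: unwinding of a quenched forked DNA duplex (100 nM final) with 2 mM ATP final raises red fluorescence (525/598 nm). Compounds sat 15 min at room temperature with 20 nM WRN beforehand.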
# Pol beta inh = inhibitors of human DNA polymerase beta; P06746; Pol beta primer extension/strand displacement, fluorescence kinetic; Potency, µM (titrated, usually from 114 µM), inactives show at the top dose activity change, negative = inhibition, hits mostly inhibitors; 340,000 tested, 1.3% active; note: potency is the fitted concentration of half-maximal effect; % is set by controls: 0 for no effect and ±100 for the full control effect
#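 Pol beta (10 nM) and compounds were preincubated 15 min at room temperature, then 50 nM substrate (final) started primer extension/strand displacement. Reads were taken at 0 and 10 min; concentration-response data were fitted to a four-parameter Hill equation.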
# TbPGK inh = TbPGK inhibition, hit validation. shares compounds with Pol kappa inh-1. TbPGK coupled GAPDH assay, Kinase-Glo luminescence. Potency, µM (doses to about 57.5 µM), for inactives: at the highest dose activity change, negative = inhibition, most hits filed as inhibitors. 500 tested, 79% active. AID 686980; note: potency is the fitted concentration of half-maximal effect; % is set by controls: 0 for no effect and ±100 for the full control effect; nearly all actives have a fitted effect of over 65% in size
# Pol iota confirm = Human Pol iota inhibitor confirmatory assay | Potency, µM, hits mostly inhibitors | Pol iota primer extension, TAMRA/BHQ fluorescence | shares compounds with Pol kappa inh-1 | AID 720496 | 1,500 tested, 77% active; note: potency is the fitted concentration of half-maximal effect
# GALK confirm = galactokinase (human) inhibition, confirmation | shares compounds with Pol eta inh-1 | purified GALK, Kinase-Glo ATP depletion luminescence | Potency, µM (titrated, usually from 115 µM), inactives show top-dose activity, negative = inhibition, hits mostly inhibitors | 150 tested, 70% active | AID 2015
# GALK redox cs = redox cycling activity in phenol red-HRP assay; shares compounds with Pol eta inh-1; Phenol red-HRP H2O2 redox cycling, absorbance 600 nm; Potency, µM (top dose mostly 115 µM), for the others: top-dose activity change, negative = H2O2 signal, most hits filed as inhibitors; 150 tested, 40% active; AID 2035
# HEK293 tox = HEK-293 cytotoxicity, GALK inhibitor secondary. shares compounds with Pol eta inh-1. HEK-293 viability, ATP luminescence (CellTiter-Glo), 24/48 h. Potency, µM (titrated, usually from 46.1 µM), for inactives: at the highest dose activity change, negative = cytotoxicity, actives largely listed as inhibitors. 170 tested, 10% active; note: potency is the fitted concentration of half-maximal effect; % is set by controls: 0 for no effect and ±100 for the full control effect
# Pol kappa inh-2 = confirmation of human DNA polymerase kappa inhibitors; shares compounds with Pol eta inh-1; purified Pol-kappa, fluorescent strand-displacement substrate; Potency, µM, usual class: inhibitors; 920 tested, 76% active; AID 720501; note: potency is the fitted concentration of half-maximal effect
# Pol eta inh-2 = confirmation of human DNA polymerase eta inhibitors | shares compounds with Pol eta inh-1 | Pol eta primer extension, TAMRA/BHQ fluorescence, 10 min | Potency, µM, actives largely listed as inhibitors | 2,600 tested, 64% active | AID 720502; note: potency is the fitted concentration of half-maximal effect
# FEN1 inh-2 = FEN1 inhibition, cherry-pick retest; shares compounds with FEN1 inh-1; FEN1 flap cleavage, TAMRA/BHQ2 fluorogenic DNA substrate; Potency, µM, actives largely listed as inhibitors; 880 tested, 79% active; note: potency is the fitted concentration of half-maximal effect; nearly all actives have a fitted effect of over 60% in size
# WRN helicase inh-2 = WRN helicase inhibition, cherry-pick retest | shares compounds with WRN helicase inh-1 | WRN helicase DNA unwinding, fluorescence kinetic | Potency, µM (highest dose often 57.1 µM), for the others: at the top dose activity, negative = inhibition, hits mostly inhibitors | 610 tested, 63% active; note: potency is the fitted concentration of half-maximal effect; nearly all actives have a fitted effect of over 65% in size
# TO DNA binding = counter-screen for WRN helicase inhibitors: DNA binding; 610 tested, 10% active; Potency, µM (top dose mostly 57.1 µM), inactives show top-dose activity change, negative = inhibition, actives largely listed as inhibitors; shares compounds with WRN helicase inh-1; thiazole orange DNA binding displacement, fluorescence;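 note: drop in dye fluorescence marks compound binding to DNA; potency is the fitted concentration of half-maximal effect; % is set by controls: 0 for no effect and ±100 for the full control effect; nearly all actives have a fitted effect of over 60% in size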
# BLM helicase inh = BLM helicase inhibition, WRN selectivity check; 610 tested, 60% active; Potency, µM (series often up to 57.1 µM), for the others: top-dose activity change, negative = inhibition, actives largely listed as inhibitors; AID 720503; Recombinant BLM helicase DNA unwinding, red fluorescence; shares compounds with WRN helicase inh-1; note: potency is the fitted concentration of half-maximal effect; nearly all actives have a fitted effect of over 60% in size
# Numbers without * were called inactive; ? = inconclusive; / = no result given; [ ] = another dose, or the depositor's remark. Rows were chosen to be rich in hits. Some 2.4% of all compounds tested hit in one or more screens of this group. Calls come from the whole dose curve; as a rule, active = well fitted curve in the direction sought with a large enough effect; inconclusive = small, poorly fitted or top-dose-only effect, or another doubt; inactive = no such curve, though single readings can be large; an effect the other way counts as inactive or inconclusive.
SMILES,Pol iota inh,FEN1 inh-1,Pol kappa inh-1,Pol eta inh-1,WRN helicase inh-1,Pol beta inh,Pol kappa inh-2,Pol eta inh-2,others
C=CCN1C(=O)NC(=O)C(Cc2ccc(OC)c(OC)c2)C1=O (stereo not given),?,-11%,?,8.9µM*,?,-3%,/,30*,
Cc1ccc(N2C(=O)NC(=O)/C(=C/C=C/c3ccco3)C2=O)cc1,11µM*,?,20µM*,?,45µM*,32µM*,/,?,
O=C(Cc1ccc(S(=O)(=O)N2CCCC2)s1)N1CCN(c2ccc(F)cc2)CC1,?,?,?,?,-2%[11.6 µM],32µM*,/,85*,
CCOC(=O)c1c(/N=C/C2C(=O)NC(=S)NC2=O)sc(C)c1C,/,/,/,/,/,17%,/,/,
CCC(C)N1C(=O)/C(=C/c2ccc3c(c2)CCN3CCCCl)C(=O)NC1=S (stereo not given),?,-10%,?,16µM*,-16%[11.6 µM],16µM*,84*,76*,
Cc1ccc(C2NC(=S)NC(c3ccc(C)cc3)C23C(=O)NC(=O)NC3=O)cc1 (stereo not given),8%,5%,-7%,-10%,9%,32%,/,/,
CC(Cc1ccc(O)cc1)NCC(O)c1ccc(O)c(O)c1 (stereo not given),/,/,/,4µM*,25µM*,/,3.4*,12*,Pol iota confirm=15*;WRN helicase inh-2=14µM*;TO DNA binding=-6%;BLM helicase inh=6.1µM*
Cc1cc(/C=C2\C(=O)NC(=O)N(c3ccccc3F)C2=O)c(C)n1-c1cc(C(=O)O)cc(C(=O)O)c1,?,?,?,3.2µM*,40µM*,10µM*,/,7.6*,TbPGK inh=?;Pol iota confirm=19*;WRN helicase inh-2=?;TO DNA binding=-8%;BLM helicase inh=-4%
COc1cccc2c1C(=O)c1c(O)c3c(c(O)c1C2=O)CC(O)(C(C)=NO)CC3OC1CC(N)C(O)C(C)O1 (stereo not given),79µM*,?,?,18µM*,2.7µM*,/,/,43*,Pol iota confirm=21*;FEN1 inh-2=30*;WRN helicase inh-2=22µM*;TO DNA binding=163%;BLM helicase inh=22µM*
Cc1c(C=O)c2ccccc2n1Cc1ccccc1,26%,6%,-14%,-29%,?,21%,/,/,
CCCCC(C)C(OC(=O)CC(CC(=O)O)C(=O)O)C(CC(C)CC(O)CCCCC(O)CC(O)C(C)N)OC(=O)CC(CC(=O)O)C(=O)O (stereo not given),19%,-2%,79µM*,?,-1%[57.1 µM],?,/,76*,
COc1nnc(-c2ccc(N3CCCCC3)c(NC(=O)c3ccc(Cl)cc3)c2)c2ccccc12,41%,14%,-19%,-15%,/,-2%,/,/,
CN1C(=O)[C@]23CC4=CC=C[C@H](O)[C@H]4N2C(=O)[C@@]1(CO)SS3,/,/,3%[60.1 µM],/,/,/,/,/,
O=C(O)c1ccccc1-c1ccc(C=C2C(=O)N(c3ccccc3)C(=S)N(c3ccccc3)C2=O)o1,?,?,?,18µM*,?,45µM*,17*,34*,
O=c1c(O)c(-c2ccc(O)c(O)c2)oc2cc(O)cc(O)c12,0.56µM*,40µM*,0.95µM*,0.71µM*,?,0.2µM*,3*,12*,TbPGK inh=?;Pol iota confirm=15*;GALK confirm=42µM*;GALK redox cs=-2%;HEK293 tox=?;WRN helicase inh-2=1.2µM*;TO DNA binding=?;BLM helicase inh=1.1µM*
CCOC(=O)COc1ccc(/C=C2\C(=O)NC(=S)N(c3ccc(OC)cc3)C2=O)cc1OC,-12%,-19%,7%,-9%,-4%,-21%,/,/,
Cc1cc(C)cc(N2C(=O)NC(=O)/C(=C\C=C\c3ccco3)C2=O)c1,22µM*,-13%,40µM*,18µM*,50µM*,28µM*,19*,30*,
Cc1cccc(N2C(=O)NC(=O)/C(=C\c3cc(C)n(-c4sc5c(c4C#N)CCCC5)c3C)C2=O)c1C,20µM*,-31%,-21%,20µM*,?,?,/,30*,
